Laboratory results published in PubChem BioAssay (EPA / NIEHS).
Values joined by “and” are separate entries in the source; they are usually repeats but may differ in a detail not shown here. Identical values can stand only once. Where a structure was tested more than once in an assay, its records may differ in their call. Active and inactive are the calls of the source. Rule for the calls: active = hit-call score of the fitted dose curve at least 0.9, where 1 is the maximum; inactive = score below 0.9.

Tests used:
[1] = read-out: Vascular cell adhesion molecule 1 (VCAM1), VCAM1 (gene 7412); assay: BSK_hDFCGF_VCAM1: BioMAP Diversity Plus: hDFCGF Assay for Vascular cell adhesion molecule 1 (VCAM1) Biomarker Activity (AID 2283065); conditions: primary human foreskin fibroblasts; actives raise or lower the signal;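 for AC50: VCAM-1 protein level quantified by ELISA after 24 h chemical exposure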
How it was run: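 Cells are dosed, cultured for 24 h, then VCAM-1 is quantified by ELISA; signal increases and decreases are both fitted relative to DMSO.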

[2] = read-out: Plasminogen activator inhibitor-1 (PAI1), SERPINE1 (gene 5054); assay: BSK_hDFCGF_PAI1: BioMAP Diversity Plus: hDFCGF Assay for Plasminogen activator inhibitor-1 (PAI1) Biomarker Activity (AID 2283066); conditions: primary human foreskin fibroblasts; actives raise or lower the signal
How it was run: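 PAI-1 levels in human dermal foreskin fibroblasts were quantified by ELISA 24 h after dosing, with gain or loss analysed against DMSO. Overt cytotoxicity was checked by sulforhodamine B total-protein staining in parallel cultures.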

[3] = read-out: Intercellular Adhesion Molecule 1 (ICAM1), ICAM1 (gene 3383); assay: BSK_KF3CT_ICAM1: BioMAP Diversity Plus: KF3CT Assay for Intercellular Adhesion Molecule 1 (ICAM1) Biomarker Activity (AID 2283067); conditions: primary human keratinocytes with fibroblasts; actives raise or lower the signal
How it was run: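 Dose the keratinocyte/fibroblast co-culture, wait 24 h, measure ICAM-1 by ELISA, then fit increases or decreases against DMSO. Cytotoxicity is checked in parallel cultures by SRB total-protein staining.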

[4] = read-out: Interferon-gamma inducible Protein 10 (IP10), CXCL10 (gene 3627); assay: BSK_KF3CT_IP10: BioMAP Diversity Plus: KF3CT Assay for Interferon-gamma inducible Protein 10 (IP10) Biomarker Activity (AID 2283068); conditions: primary human keratinocytes with fibroblasts; actives raise or lower the signal
How it was run: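 ELISA read-out of IP-10 after 24 h chemical dosing of human skin primary co-culture (keratinocytes, foreskin fibroblasts). Gain or loss of signal relative to DMSO, bidirectional curve fit.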

[5] = BSK_KF3CT_SRB: Viability Assessment in the BioMAP Diversity Plus: KF3CT Assay (AID 2283069); conditions: primary human keratinocytes with fibroblasts;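 note: fitted for both signal gain and loss against DMSO baseline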
How it was run: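 Overt cytotoxicity is assessed as total protein by sulforhodamine B staining in parallel human skin co-cultures at 24 h after dosing. DMSO serves as negative control and baseline.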

[6] = read-out: Interleukin-1 alpha (IL1a), IL1A (gene 3552); assay: BSK_KF3CT_IL1a: BioMAP Diversity Plus: KF3CT Assay for Interleukin-1 alpha (IL1a) Biomarker Activity (AID 2283070); conditions: primary human keratinocytes with fibroblasts; actives raise or lower the signal
How it was run: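 Readout is IL-1a level by ELISA, compared bidirectionally with DMSO as baseline. Cells: human keratinocytes co-cultured with foreskin fibroblasts, harvested 24 h post-dose.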

[7] = read-out: TIMP metallopeptidase inhibitor 2 (TIMP2), TIMP2 (gene 7077); assay: BSK_KF3CT_TIMP2: BioMAP Diversity Plus: KF3CT Assay for TIMP metallopeptidase inhibitor 2 (TIMP2) Biomarker Activity (AID 2283071); conditions: primary human keratinocytes with fibroblasts; actives raise or lower the signal
How it was run: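 TIMP-2 measured by ELISA at 24 h in human keratinocyte/fibroblast primary co-cultures exposed to chemicals. Both increases and decreases were fitted against DMSO. Parallel cultures were stained with SRB for total protein as an overt-cytotoxicity check.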

[8] = read-out: C-C motif chemokine 2 (Homo sapiens) (UniProt P13500); assay: BSK_KF3CT_MCP1: BioMAP Diversity Plus: KF3CT Assay for Monocyte Chemoattractant Protein 1 (MCP1/CCL2) Biomarker Activity (AID 2283073); conditions: primary human keratinocytes with fibroblasts; actives raise or lower the signal
How it was run: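 Keratinocytes and foreskin fibroblasts were co-cultured, dosed with chemical, and sampled 24 h later. MCP-1 was quantified by ELISA, and the endpoint was analyzed with bidirectional fitting using DMSO as negative control.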

[9] = read-out: Matrix Metallopeptidase 9 (MMP9), MMP9 (gene 4318); assay: BSK_KF3CT_MMP9: BioMAP Diversity Plus: KF3CT Assay for Matrix Metallopeptidase 9 (MMP9) Biomarker Activity (AID 2283074); conditions: primary human keratinocytes with fibroblasts; actives raise or lower the signal;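 for AC50: MMP9 protein level quantified by ELISA in the co-culture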
How it was run: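 Values come from bidirectional fitting relative to DMSO of MMP-9 levels, which were measured by ELISA. Measurements were taken 24 h after chemical dosing of a keratinocyte and foreskin fibroblast co-culture.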

[10] = read-out: urokinase plasminogen activator (uPA), PLAU (gene 5328); assay: BSK_KF3CT_uPA: BioMAP Diversity Plus: KF3CT Assay for urokinase plasminogen activator (uPA) Biomarker Activity (AID 2283075); conditions: primary human keratinocytes with fibroblasts; actives raise or lower the signal
How it was run: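 Values derive from bidirectional fitting against DMSO controls. Keratinocyte/foreskin fibroblast co-cultures received chemical; 24 h later uPA was detected by ELISA, with SRB total-protein staining in parallel wells for overt cytotoxicity.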

CD40, CD40 (gene 958) = assay: BSK_LPS_CD40: BioMAP Diversity Plus: LPS Assay for CD40 Biomarker Activity (AID 2283076); conditions: primary human HUVEC with PBMC; actives raise or lower the signal
How it was run: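 CD40 signal, measured by ELISA, is fitted in both directions relative to DMSO vehicle. The system is an LPS-driven human vascular primary co-culture of endothelial cells and PBMC, sampled 24 h after compound addition.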

[11] = read-out: E-selectin (Homo sapiens) (UniProt P16581); assay: BSK_LPS_Eselectin: BioMAP Diversity Plus: LPS Assay for Eselectin Biomarker Activity (AID 2283077); conditions: primary human HUVEC with PBMC; actives raise or lower the signal
How it was run: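 Signal of E-selectin, detected by ELISA, served as the endpoint; cells were umbilical vein endothelium with PBMC, read 24 h after treatment. DMSO defined baseline, and both increases and decreases were fitted.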

[12] = read-out: Interleukin-8 (IL8), CXCL8 (gene 3576); assay: BSK_LPS_IL8: BioMAP Diversity Plus: LPS Assay for Interleukin-8 (IL8) Biomarker Activity (AID 2283078); conditions: primary human HUVEC with PBMC; actives raise or lower the signal
How it was run: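 Endothelial cells and PBMC from human donors are co-cultured, treated with chemicals and LPS, then assayed for IL-8 by ELISA after 24 h. Parallel SRB staining (0.1% SRB after 10% TCA fixation, 560 nm) flags cytotoxicity.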

[13] = read-out: Interleukin-1 alpha (IL1a), IL1A (gene 3552); assay: BSK_LPS_IL1a: BioMAP Diversity Plus: LPS Assay for Interleukin-1 alpha (IL1a) Biomarker Activity (AID 2283080); conditions: primary human HUVEC with PBMC; actives raise or lower the signal
How it was run: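 Measured: IL-1 alpha via ELISA at 24 h in LPS-activated human umbilical vein endothelium–PBMC co-culture. Baseline: DMSO, bidirectional fitting.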

[14] = read-out: Monocyte Chemoattractant Protein-1 (MCP1), CCL2 (gene 6347); assay: BSK_LPS_MCP1: BioMAP Diversity Plus: LPS Assay for Monocyte Chemoattractant Protein-1 (MCP1) Biomarker Activity (AID 2283081); conditions: primary human HUVEC with PBMC; actives raise or lower the signal;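 for AC50: secreted MCP-1 protein quantified by ELISA in culture supernatant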
How it was run: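 LPS-stimulated HUVEC/PBMC co-culture; chemical, 24 h; MCP-1 by ELISA; bidirectional fit vs DMSO; cytotoxicity via SRB (0.1% stain, 10% TCA fix, 560 nm) in parallel wells.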

[15] = BSK_LPS_PGE2: BioMAP Diversity Plus: LPS Assay for Prostaglandin E2 (PGE2) Biomarker Activity (AID 2283082); conditions: primary human HUVEC with PBMC; actives raise or lower the signal;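 for AC50: secreted prostaglandin E2 measured by ELISA in LPS-stimulated co-culture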
How it was run: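 PGE2 release measured by ELISA in an LPS-activated co-culture of human umbilical vein endothelial cells and peripheral blood mononuclear cells, read at 24 h post-dosing. DMSO served as baseline for bidirectional curve fitting.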

[16] = read-out: Macrophage colony-stimulating factor (MCSF), CSF1 (gene 1435); assay: BSK_LPS_MCSF: BioMAP Diversity Plus: LPS Assay for Macrophage colony-stimulating factor (MCSF) Biomarker Activity (AID 2283083); conditions: primary human HUVEC with PBMC; actives raise or lower the signal
How it was run: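 Compound is added to a human vascular primary co-culture of umbilical vein endothelium and blood mononuclear cells. After 24 h, M-CSF is quantified by ELISA. Signal changes are fitted in both directions against DMSO.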

[17] = read-out: Tissue Factor, F3 (gene 2152); assay: BSK_LPS_TissueFactor: BioMAP Diversity Plus: LPS Assay for Tissue Factor Biomarker Activity (AID 2283084); conditions: primary human HUVEC with PBMC; actives raise or lower the signal
How it was run: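 In this co-culture system of umbilical vein endothelium with PBMC, stimulated with LPS, cell-surface CD142 is detected by ELISA at 24 h. Endpoint values derive from bidirectional fitting, DMSO serving as baseline.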

[18] = read-out: Tumor necrosis factor (Homo sapiens) (UniProt P01375); assay: BSK_LPS_TNFa: BioMAP Diversity Plus: LPS Assay for Tumour Necrosis Factor alpha (TNFa) Biomarker Activity (AID 2283085); conditions: primary human HUVEC with PBMC; actives raise or lower the signal;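 for AC50: TNFa protein level quantified by ELISA in the co-culture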
How it was run: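 TNFa was quantified by ELISA in LPS-activated co-cultures of human endothelial cells and PBMC, 24 h post-dosing. Both increases and decreases versus DMSO were fitted.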

[19] = read-out: Transforming growth factor beta 1 (TGFb1), TGFB1 (gene 7040); assay: BSK_KF3CT_TGFb1: BioMAP Diversity Plus: KF3CT Assay for Transforming growth factor beta 1 (TGFb1) Biomarker Activity (AID 2283072); conditions: primary human keratinocytes with fibroblasts; actives raise or lower the signal
How it was run: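 ELISA quantifies TGF-b1 at 24 h post-dose in a primary human skin co-culture of keratinocytes and fibroblasts, with gain or loss judged against DMSO. Parallel SRB total-protein staining flags overt cytotoxicity.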

Measured: AC50

Tumor necrosis factor (Homo sapiens), sequence (P01375 whole entry, looked up): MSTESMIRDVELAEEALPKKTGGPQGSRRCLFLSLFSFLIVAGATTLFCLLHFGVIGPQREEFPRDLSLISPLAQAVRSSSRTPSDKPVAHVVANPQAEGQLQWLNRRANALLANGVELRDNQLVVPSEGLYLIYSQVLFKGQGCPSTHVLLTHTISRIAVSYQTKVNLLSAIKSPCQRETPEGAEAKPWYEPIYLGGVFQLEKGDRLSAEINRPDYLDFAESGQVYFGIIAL
E-selectin (Homo sapiens), sequence (P16581 whole entry, looked up): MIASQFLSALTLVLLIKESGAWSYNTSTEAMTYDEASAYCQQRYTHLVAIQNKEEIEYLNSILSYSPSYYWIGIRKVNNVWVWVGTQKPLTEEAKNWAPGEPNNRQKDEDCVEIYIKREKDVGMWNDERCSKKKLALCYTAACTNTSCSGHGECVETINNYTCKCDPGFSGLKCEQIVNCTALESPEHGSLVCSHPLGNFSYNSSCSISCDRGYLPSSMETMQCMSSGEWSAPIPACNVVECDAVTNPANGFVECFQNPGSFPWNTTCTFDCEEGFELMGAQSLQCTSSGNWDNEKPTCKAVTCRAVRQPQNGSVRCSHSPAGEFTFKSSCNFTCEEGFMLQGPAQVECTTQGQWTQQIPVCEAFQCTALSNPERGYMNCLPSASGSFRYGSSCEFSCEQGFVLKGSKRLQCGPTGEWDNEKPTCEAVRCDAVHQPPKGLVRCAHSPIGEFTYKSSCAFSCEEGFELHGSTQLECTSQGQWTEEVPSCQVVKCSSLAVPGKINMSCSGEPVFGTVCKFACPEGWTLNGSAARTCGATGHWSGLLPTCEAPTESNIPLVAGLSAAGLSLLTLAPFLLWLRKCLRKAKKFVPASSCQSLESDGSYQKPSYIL

C=C[Si](OC(C)=O)(OC(C)=O)OC(C)=O
not listed: [19]
inactive: all other assays above

C=CC=CC=CCCCCC
inactive: all assays above

Nc1ccc(N)c(Cl)c1
active: [1] 13 µM and 17.1 µM | [2] 26.4 µM and 31.4 µM | [6] 8.84 µM and 11.4 µM | [9] 20 µM and 18.3 µM | CD40, CD40 (gene 958) 3.22 µM and 2.55 µM | [11] 13.9 µM | [12] 7.92 µM | [13] 4.62 µM and 33.4 µM | [14] 32.7 µM and 32.2 µM | [15] 20 µM and 13 µM | [16] 8.8 µM and 15.4 µM | [17] 3.97 µM and 3.44 µM | [18] 11.6 µM
inactive: [3] | [4] | [5] | [7] | [8] | [10] | [11] | [12] | [18]

CC1OC1C1CCC2(C)OC2C1 (stereo not given)
inactive: all assays above

CO[Si](OC)(OC)c1ccccc1
not listed: [19]
inactive: all other assays above
